Screening data from PubChem BioAssay.
CHX counter: affects cycloheximide protein synthesis inhibition readout, counter-screen. AID 2314. hit rate 12% among 300,000. cell reporter, cycloheximide protein synthesis inhibition counterscreen. max response, %; in the data active = max response mostly above about 13%, no sharp cut-off; inactive = mostly below about 14%; also: read at 38.3 µM for the half of the compounds with a filed dose
SARS PLP yeast: blocks SARS-CoV papain-like protease in a yeast assay; Potency, µM (doses to about 32.9 µM), hits mostly activators; hit rate 0.19% among 330,000; S. cerevisiae expressing SARS-CoV PLpro, growth rescue; also: nearly all actives have a fitted effect of over 55% in size
Pf growth 96h: inhibits malaria parasite growth, 96 h. AID 504834. P. falciparum luciferase reporter growth, 96 h. Potency, µM (highest dose often 28.7 µM), hits mostly inhibitors. hit rate 6.9% among 320,000; active = well fitted inhibition curve with a large enough effect; inconclusive = small, poorly fitted or top-dose-only effect, or another doubt; inactive = no such curve, though single readings can be large or run the other way
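Cell-based qHTS: luciferase-tagged P. falciparum in erythrocytes (2% hematocrit, 0.05% parasitemia final) incubated with compounds for 96 hours, 37 C, 5% CO2; luciferase detection reagent then added and luminescence measured.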
Shiga toxin inh: blocks Shiga toxin action in Vero cells | Vero cells, Shiga toxin protein synthesis inhibition reporter | inhibition, % at 38.7 µM | hit rate 9.2% among 290,000 | AID 2315; in the data active = inhibition mostly above about 28%, no sharp cut-off; inactive = mostly below about 43%
Pf growth 48h: inhibits P. falciparum growth in the first generation, 48 h | Potency, µM (top dose mostly 28.7 µM), most hits filed as inhibitors | AID 504832 | hit rate 5.9% among 310,000 | P. falciparum luciferase growth in erythrocytes, 48 h; active = well fitted inhibition curve with a large enough effect; inconclusive = small, poorly fitted or top-dose-only effect, or another doubt; inactive = no such curve, though single readings can be large or run the other way
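Cell-based growth assay: transgenic P. falciparum expressing firefly luciferase, cultured in red cells within RPMI 1640 containing 0.5% w/v Albumax, 24 mM bicarbonate and gentamycin. A drop in luciferase activity indicates inhibition.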
NS1 function inh: influenza NS1 inhibition; Potency, µM (highest dose often 46.1 µM); hit rate 0.4% among 270,000; AID 2326; also: actives are rising curves; nearly all actives have a fitted effect of over 50% in size
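OD600 was taken as the measure of yeast growth restored by compound in an NS1-expressing S. cerevisiae strain. Cells had been washed out of glucose medium and diluted 1:100 into galactose -URA medium, pH 6.0.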
Hits are given with their value; [ ] = another dose, or the depositor's remark. Shown are actives, neighbours in structure and some others; about 21% of the full set was active somewhere. Unless noted, calls follow the shape of the full dose curve.

Cc1ccc(C)c(COC(=O)c2cc(S(=O)(=O)N3CCCCC3)ccc2N2CCOCC2)c1 was read as SARS PLP yeast inactive, Pf growth 96h inconclusive and Pf growth 48h 14.7µM.
For Cc1ccc[n+](C(C)C(=O)Nc2ccc([N+](=O)[O-])cc2C)c1 (stereo not drawn) the results were CHX counter inactive, SARS PLP yeast inactive, Pf growth 96h inactive, Shiga toxin inh inactive and Pf growth 48h inactive.
Screening Cc1cc(N2CCN(c3ccccc3)CC2)nc(-c2ccccc2O)n1 returned CHX counter inactive, SARS PLP yeast inactive, Pf growth 96h inactive, Shiga toxin inh inactive and NS1 function inh inactive.
CCCC(=O)NC(Nc1cccc(C(F)(F)F)c1)C(Cl)(Cl)Cl (stereo not drawn) was read as CHX counter inactive, SARS PLP yeast inactive, Pf growth 96h 1.85µM, Shiga toxin inh inactive, Pf growth 48h inconclusive and NS1 function inh inactive.
CN(CCN1CCOCC1)Cc1nc(-c2cccs2)no1 was read as CHX counter inactive, SARS PLP yeast inactive, Pf growth 96h inconclusive, Shiga toxin inh inactive, Pf growth 48h inactive and NS1 function inh inactive.
`O=C1CSc2ccc(C(=O)Nc3cccc(S(=O)(=O)Nc4ccc(Br)cc4)c3)cc2N1` gave CHX counter inactive, SARS PLP yeast inactive, Pf growth 96h inactive, Shiga toxin inh inactive, Pf growth 48h inactive and NS1 function inh inactive.
For COc1ccc(NC(=O)CSc2nc3c(sc4ccccc43)c(=O)n2CCCN2CCCC2)cc1 the results were CHX counter inactive, SARS PLP yeast inactive, Pf growth 96h inconclusive, Shiga toxin inh inactive, Pf growth 48h 13.1µM and NS1 function inh inactive.
Screening O=C1NC(=O)/C(=C\c2ccc(OCc3cccc(C(=O)O)c3)c(Cl)c2)N1 returned CHX counter 81, SARS PLP yeast inactive, Pf growth 96h inactive, Shiga toxin inh 161 and Pf growth 48h inactive.
For COc1ccccc1NS(=O)(=O)c1ccc(C)c(C(=O)NC2CCN(Cc3ccccc3)CC2)c1 the results were SARS PLP yeast inactive, Pf growth 96h inconclusive and Pf growth 48h 10µM.
`COc1ccc(C(=O)NN=C2CCCC2)cc1` gave CHX counter active, SARS PLP yeast inactive, Pf growth 96h 9.28µM, Shiga toxin inh inactive, Pf growth 48h inactive and NS1 function inh inactive.
For Cc1ccc(-c2cc(NC(=O)CCl)n(-c3ccccc3)n2)cc1 the results were CHX counter 52.9, SARS PLP yeast inactive, Pf growth 96h inactive[5.75 µM], Shiga toxin inh inactive, Pf growth 48h inactive and NS1 function inh inactive.
For COc1ccc(-c2nnc(-c3ccc(C)cc3)o2)cc1 the results were CHX counter 19, SARS PLP yeast inactive, Pf growth 96h inactive, Shiga toxin inh 82, Pf growth 48h inactive and NS1 function inh inactive.
`CCN(CC)Cc1cc(CCNC(=O)c2ccc(Cl)cc2)ccc1O` gave CHX counter 17, SARS PLP yeast inactive, Shiga toxin inh inactive, Pf growth 48h inconclusive and NS1 function inh inactive.
Screening Nc1nc(-c2ccccc2)cs1 returned CHX counter 29, SARS PLP yeast inactive, Pf growth 96h inactive, Shiga toxin inh 35 and NS1 function inh inactive.
For COc1cc(C(=O)NCCc2ccc(F)cc2)ccc1OCC(=O)N1CCOCC1 the results were SARS PLP yeast inactive, Pf growth 96h inactive and Pf growth 48h inactive.
For Cc1cc(C)c(C)c(S(=O)(=O)Nc2cccc(S(=O)(=O)Nc3ccccc3C(=O)O)c2)c1C the results were SARS PLP yeast inactive.
For CSC1=N/C(=C/c2cccnc2)C(=O)N1Cc1ccccc1 the results were CHX counter inactive, SARS PLP yeast inactive, Pf growth 96h inactive, Shiga toxin inh inactive, Pf growth 48h inactive and NS1 function inh inactive.
`Cc1ccc(C)c(NS(=O)(=O)c2ccc(OCC(=O)NCC3CCCO3)cc2)c1` (stereo not drawn) gave CHX counter inactive, SARS PLP yeast inactive, Pf growth 96h inactive, Shiga toxin inh inactive and Pf growth 48h inactive.
For O=C(NCc1ccco1)C1CCCN(S(=O)(=O)c2ccc(Br)cc2)C1 (stereo not drawn) the results were CHX counter inactive, SARS PLP yeast inactive, Pf growth 96h 15µM, Shiga toxin inh inactive, Pf growth 48h inactive and NS1 function inh inactive.
Screening CCN1C/C(=C/c2ccc(N3CCOCC3)cc2)C(=O)/C(=C/c2ccc(N3CCOCC3)cc2)C1 returned CHX counter 26, SARS PLP yeast inactive, Pf growth 96h 4.1µM, Shiga toxin inh 36, Pf growth 48h 7.4µM and NS1 function inh inactive.
CCCc1cc2c(=O)c(-c3ccccn3)c(C)oc2cc1O was read as CHX counter inactive, SARS PLP yeast inactive, Pf growth 96h 9.28µM, Shiga toxin inh inactive, Pf growth 48h inconclusive and NS1 function inh inactive.
Screening O=C1N(CN2C(=O)C3(OCCO3)c3ccccc32)c2ccccc2C12OCCO2 returned CHX counter inactive, SARS PLP yeast inactive, Pf growth 96h inactive, Shiga toxin inh inactive, Pf growth 48h inactive and NS1 function inh inactive.
Screening Cc1[nH]c2ccccc2c1/C=N/Nc1cccc(C(=O)O)c1 returned CHX counter 61, SARS PLP yeast inactive, Pf growth 96h inactive, Shiga toxin inh 128, Pf growth 48h inactive and NS1 function inh inactive.
For COc1ccc(CNC(=O)C(c2ccncc2)N(C(=O)Cc2cccs2)c2ccc(C)cc2)cc1 (stereo not drawn) the results were CHX counter inactive, SARS PLP yeast inactive, Pf growth 96h inconclusive, Shiga toxin inh inactive, Pf growth 48h inconclusive and NS1 function inh inactive.
Screening C=CCSc1nc(=O)n2ccc(C)cc2n1 returned CHX counter 27.6, SARS PLP yeast inactive, Pf growth 96h inconclusive, Shiga toxin inh inactive and Pf growth 48h inactive.
Cc1ccc[n+](CC(=O)Nc2nc3ccccc3s2)c1 was read as CHX counter inactive, SARS PLP yeast inactive, Pf growth 96h inconclusive, Shiga toxin inh inactive, Pf growth 48h inactive and NS1 function inh inactive.
Cn1ncc([N+](=O)[O-])c1C(=O)Nc1ccc(-c2ccccc2)cc1 was read as CHX counter 13, SARS PLP yeast inactive, Pf growth 96h inactive, Pf growth 48h inactive and NS1 function inh inactive.
For C[N+](C)(N)Cc1csc(-c2ccc(Cl)cc2)n1 the results were NS1 function inh inactive.
COc1ccc(CCNC(=O)COC(=O)c2cc(S(=O)(=O)NCc3ccccc3)ccc2O)cc1OC was read as CHX counter inactive, SARS PLP yeast inactive, Pf growth 96h inactive, Shiga toxin inh inactive, Pf growth 48h inactive and NS1 function inh inactive.
Screening COc1ccc(S(=O)(=O)N2CCCCC2)cc1NC(=O)c1ccco1 returned CHX counter inactive, SARS PLP yeast inactive, Pf growth 96h inconclusive, Shiga toxin inh inactive, Pf growth 48h inactive and NS1 function inh inactive.
`Cc1ccsc1/C=N/NC(=O)Cc1cccn1C` gave CHX counter 21.3, SARS PLP yeast inactive, Pf growth 96h inactive, Shiga toxin inh inactive, Pf growth 48h inactive and NS1 function inh inactive.
Screening Cc1nn(-c2ccccc2)c(Cl)c1/C=C1\SC(=S)N(C)C1=O returned CHX counter inactive, SARS PLP yeast inactive, Pf growth 96h inconclusive, Shiga toxin inh inactive, Pf growth 48h inactive and NS1 function inh inactive.
